# ADAM17 inh: inhibits human ADAM17 | P78536 | recombinant ADAM17, EDANS/DABCYL FRET peptide cleavage | inhibition, % at 6.95 µM | 0.83% of 370,000 active;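 active means inhibition above the mean of compounds lying between control limits plus 3 SD, set per campaign, cut at about 8.5% in these data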;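 further: 0% = DMSO-only wells as the low control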
# ADAM10 inh: inhibitors of human ADAM10. O14672. recombinant ADAM10, EDANS/DABCYL FRET peptide cleavage, 3 h. inhibition, % at 7 µM. 0.62% of 370,000 active. AID 720582;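 active means inhibition above a per-campaign cutoff equal to the mean of compounds falling between control-based bounds plus 3 SD, cut at about 20% in these data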;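 further: 0% = DMSO wells while the 100% control is not disclosed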
# PLC-beta3 inh: blocks human PLC-beta3 enzyme activity; Q01970; Purified PLC-beta3, fluorogenic substrate, fluorescence; inhibition, % at 12.2 µM; 0.18% of 370,000 active; in the data active means inhibition above about 11%;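 further: 0% = median of compound wells on plate and 100% = full blocker control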
# PLC-gamma1 inh: PLC-gamma1 (human) inhibition, primary screen; purified PLC-gamma1, fluorogenic substrate, fluorescence; P19174; 0.84% of 370,000 active; inhibition, % at 12.2 µM; in the data active means inhibition above about 9.5%
# proKLK7 act: proKLK7 (human) activation, primary screen. 0.9% of 370,000 active. activation, % at 7 µM. purified proKLK7, EDANS-DABCYL substrate fluorescence; 100% is mature enzyme control, 0% vehicle;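 active means activation above the mean of all tested compounds plus 3 SD, computed per campaign excluding outliers beyond control limits, cut at about 13% in these data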
# KLK7 act conf: proKLK7 activation, confirmation. shares compounds with proKLK7 act. purified proKLK7, EDANS-DABCYL substrate fluorescence; scaled: vehicle 0, mature enzyme 100. activation, % at 7 µM. 68% of 3,200 active;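 active means activation, as change over the incubation, above the mean of all tested compounds plus 3 SD, cut at about 13% in these data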
# EDANS interfere: fluorescence interference counter-screen for KLK7 activators | shares compounds with proKLK7 act | EDANS-DABCYL substrate fluorescence interference, no enzyme, 4 h; solvent 0%, active enzyme control 100% | activation, % at 7 µM | 80% of 3,200 active | AID 686952;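 active means activation above the all-compound mean plus 3 SD, ignoring values outside control-based bounds, cut at about 4.8% in these data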;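 further: value is the 4 h activation minus the activation read at time zero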
# EDANS interf: optically interferes with EDANS-DABCYL fluorescence, kallikrein-7 activator counter-screen; shares compounds with proKLK7 act; EDANS-DABCYL peptide fluorescence interference, no enzyme; EC50, µM; AID 720493; 20% of 250 active;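 active means compounds that raise the fluorescence signal in this interference counterscreen, with EC50 at or below 10 µM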;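 further: intact quenched peptide substrate alone read at 355 nm excitation and 520 nm emission; signal is fluorescence gain from T0 to T4 after four hours at room temperature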
# * = called active by the depositor; i = inactive; x = no result shown. Compounds with a hit are over-represented: about 2.9% of the library has one in this group of screens.
SMILES,ADAM17 inh,ADAM10 inh,PLC-beta3 inh,PLC-gamma1 inh,proKLK7 act,KLK7 act conf,EDANS interfere,others
O=C(O)c1cn(-c2ccc(F)cc2)c2cc(N3CCNCC3)c(F)cc2c1=O,-114,-435,-117,-83,15*,6,4,
COc1ccc(S[C@]2(C(=O)NCC(C)C)CC(=O)N[C@@H]2c2ccc(OC)cc2)cc1,-2,-1,3,-4,0,x,x,
CCCN1CCN(C(=S)Nc2ccc3nc(N4CCN(CC)CC4)cc(C)c3c2)CC1,-143,-428,-282,-196,20*,4,6.5*,
Nc1cccc2c1C(=O)N(C(=O)c1cccc(S(=O)(=O)N3CCCC3)c1)C2=O,-116,-390,i,i,32*,190*,196*,
COc1ccc(C(=O)OCCN(C)C2CN(Cc3cn(Cc4cccc(F)c4)nn3)S(=O)(=O)C2)cc1OC (stereo not given),-7,-12,-3,-3,0,x,x,
COc1cc(F)ccc1-c1csc(C(O)c2ccc(F)c(F)c2)n1 (stereo not given),6,12,-6,-1,0,x,x,
COc1cccc(N=c2oc3cc(O)ccc3cc2C(=O)NCC2CCCO2)c1 (stereo not given),i,i,i,i,66*,9,6.5*,
COC(=O)CS(=O)(=O)c1cccc2cccnc12,-2,-9,-2,-5,16*,13*,13*,
Cc1cc(=O)oc2cc(OC(=O)c3ccco3)ccc12,i,i,i,i,459*,729*,769*,
CCN(CC1CCCO1)C(=O)CCc1nnc(CCc2ccccc2OC)o1 (stereo not given),-2,-6,-3,-2,0,x,x,
CCOC(=O)CNS(=O)(=O)c1ccc2c3c(cccc13)C(=O)N2CC,-243,i,i,i,77*,64*,69*,
CC(=O)Nc1ccc2nc(-c3ccncc3)[nH]c2c1,-137,-466,i,i,22*,17*,21*,
CCCNC(=O)COC(=O)c1cc(-c2ccc(OC)cc2)nc2ccccc12,-145,-384,i,i,52*,-71,-60,
COc1ccc(CC(=O)Nc2cc(S(=O)(=O)N3CCCCC3)ccc2OC(C)C)cc1OC,0,0,-1,-2,0,x,x,
CCN(CC)Cc1c(O)ccc2c(=O)c(-c3ccc(Cl)cc3)coc12,-301,i,i,i,29*,33*,31*,
CCOc1ccccc1/C=C/c1cc(C(=O)O)c2ccccc2n1,-51,-172,i,-368,12,x,x,
O=C1c2ccccc2NC(c2ccccn2)N1c1ccccc1F (stereo not given),-328,i,i,-427,18*,22*,22*,
O=C(O)CCN1c2cccc3cccc(c23)S1(=O)=O,-87,-248,-468,-337,16*,19*,11*,EDANS interf=>69
O=C(Nc1ccc(F)cc1)Nc1ccccc1NS(=O)(=O)c1cccs1,2,1,2,3,0,x,x,
CC(C)Cn1c(N)c(C(=O)COC(=O)c2ccccc2C(=O)c2ccccc2)c(=O)n(C)c1=O,1,3,-6,1,-1,x,x,
Cn1c(=O)c2cc(NC(=S)NC3CC3)ccc2n1Cc1ccc(F)cc1,-157,i,-249,-175,14*,9,14*,
CCCOC(=O)c1ccc(Oc2coc3c(CN(CC)CC)c(O)ccc3c2=O)cc1,i,i,i,i,60*,-65,48*,
CCc1ccc(C(=O)NNC(=O)CCc2nc3ccccc3c(=O)[nH]2)cc1,-2,-4,-18,-10,0,x,x,
CN(C)c1ccccc1-c1cc(NC=O)c2ncc(-c3cccc(C(F)(F)F)c3)n2c1,-30,-95,i,i,107*,178*,144*,
Nc1c(C(=O)OCC(=O)Nc2ccc(Cl)cc2[N+](=O)[O-])[nH]c(=O)[nH]c1=O,-2,-6,-5,4,14*,136*,137*,
SMILES,ADAM17 inh,ADAM10 inh,PLC-beta3 inh,PLC-gamma1 inh,proKLK7 act,KLK7 act conf,EDANS interfere,others
CCn1c(=O)c2cc(C(=O)NCCCOC)sc2c2ccccc21,-93,-261,-30,-19,15*,-11,-14,
Cc1ccccc1C(=O)NC1CCCCN(Cc2cccc(Cl)c2)C1=O (stereo not given),-6,-2,-2,0,0,x,x,
O=c1c2ccccc2ncn1Cc1ccccc1,0,3,-4,-1,0,x,x,
Cc1cc(NC(=O)C(C)SCC(=O)OCc2c(Cl)cccc2Cl)no1 (stereo not given),-3,3,-8,-1,0,x,x,
CCc1nnc(NC(=O)CN2C(=O)N(C)C3(CCCCC3)C2=O)s1,-4,-3,-1,2,0,x,x,
O=C(Nc1ccc2c(c1)OCO2)c1cc(-c2ccc(O)cc2)on1,-12,-25,-88,-37,20*,21*,14*,EDANS interf=i
CC(C)CC(N)c1csc(NC(=O)Nc2ccccc2Cc2ccccc2)n1 (stereo not given),-2,6,5,3,0,x,x,
C=CCNC(=O)CN1c2cccc3cccc(c23)S1(=O)=O,-70,-160,-292,-233,13*,4,7.1*,
COc1ccc2c(c(-c3ccccc3)cn2C)c1-c1ccccc1,-10,-35,-9,-4,-2,x,x,
CCN(CC)CC(C)(C)C(=O)/C=C/c1ccc(/C=C/C(=O)C(C)(C)CN(CC)CC)cc1,4,-11,0,5,0,x,x,
c1ccc(-c2nc(N3CCNCC3)nc3ccccc23)cc1,-153,-490,-377,-283,69*,18*,19*,
CC[C@@H](NS(=O)(=O)c1ccc(C)cc1)C(=O)Oc1ccc2c3c(c(=O)oc2c1)CCC3,i,i,i,i,241*,534*,473*,
CCCCC[C@H](C)N1C[C@H](COCc2ccccc2)Oc2cc(N3CCC[C@H]3CO)ccc2S1(=O)=O,8,16,-4,-1,0,x,x,
O=C(CSCC(=O)N1CCOCC1)Nc1nc(-c2ccccc2)cs1,-4,1,-9,3,1,x,x,
O=C(Nc1ccccc1)OCCN1C(=O)CCC12CCC(c1ccccc1)CC2 (stereo not given),-1,0,0,4,0,x,x,
CC1(C)C[C@@H](O)CC2(C1)C[C@]1(C)CC(O)[C@H]2C(C)(C)C1 (stereo not given in full),3,4,2,5,0,x,x,
Cc1ccc(S(=O)(=O)NC(CC(C)C)C(=O)Oc2ccc3c4c(c(=O)oc3c2)CCC4)cc1 (stereo not given),i,i,i,i,49*,90*,77*,

# Screening data (PubChem)
